# Bcl-xL primary – inhibitors of human Bcl-xL, primary screen, biochemical, fluorescence polarization, HTS; GST-Bcl-xL / FITC-Bim BH3 peptide fluorescence polarization; 320,000 tested, 0.7% active; inhibition, % at 10.9 µM; Bcl-2-like protein 1 (Homo sapiens), Q07817;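 active = inhibition above the mean of all tested compounds plus 3 SD, cutoff set per campaign, cut at about 30% in these data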;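 note: 0% = DMSO wells and 100% = unlabeled Bim-BH3 peptide competitor; inhibitors lower millipolarization by displacing the labeled peptide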
# MEX-5 binding – MEX-5 zinc finger RNA-binding disruptors – biochemical, C. elegans, fluorescence polarization, MLPCN library, primary screen; Zinc finger protein mex-5 (Caenorhabditis elegans), Q9XUB2; MEX-5/FITC-TCR2 RNA binding; active compounds read low; 300,000 tested, 0.38% active; activity score (negative = inhibition of binding), % at 10 µM; AID 1832, 2009;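 active = inhibition past about -25% in most replicates, and total fluorescence under double the plate's negative control median, limit read from the data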;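 note: 0% = DMSO and -100% = 5 µM competing unlabeled TCR2 RNA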
# MCL1-BIM inh – inhibitors of MCL1 binding to BIM-BH3, primary screen, biochemical, fluorescence polarization; Induced myeloid leukemia cell differentiation protein Mcl-1 (Homo sapiens), Q07820; GST-MCL1 / FITC-Bim-BH3 fluorescence polarization; inhibition, % at 10.9 µM; 320,000 tested, 0.68% active;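 active = inhibition above the mean inhibition of all tested compounds plus 3 SD, set per campaign, cut at about 40% in these data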;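 note: 0% = DMSO wells and 100% = unlabeled Bim-BH3 peptide control; higher means more loss of mP so more displacement of Bim peptide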
# E coli Lon inh – inhibitors of E. coli Lon protease, primary screen, biochemical, fluorescence polarization. P0A9M0. 360,000 tested, 0.42% active. inhibition, % at 7.94 µM. purified E. coli Lon protease; in the data active = inhibition above about 13%, passing the limit was not always enough;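 note: 0% = enzyme with probe and DMSO and 100% = no enzyme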
# Target sequence (P0A9M0 whole entry, looked up): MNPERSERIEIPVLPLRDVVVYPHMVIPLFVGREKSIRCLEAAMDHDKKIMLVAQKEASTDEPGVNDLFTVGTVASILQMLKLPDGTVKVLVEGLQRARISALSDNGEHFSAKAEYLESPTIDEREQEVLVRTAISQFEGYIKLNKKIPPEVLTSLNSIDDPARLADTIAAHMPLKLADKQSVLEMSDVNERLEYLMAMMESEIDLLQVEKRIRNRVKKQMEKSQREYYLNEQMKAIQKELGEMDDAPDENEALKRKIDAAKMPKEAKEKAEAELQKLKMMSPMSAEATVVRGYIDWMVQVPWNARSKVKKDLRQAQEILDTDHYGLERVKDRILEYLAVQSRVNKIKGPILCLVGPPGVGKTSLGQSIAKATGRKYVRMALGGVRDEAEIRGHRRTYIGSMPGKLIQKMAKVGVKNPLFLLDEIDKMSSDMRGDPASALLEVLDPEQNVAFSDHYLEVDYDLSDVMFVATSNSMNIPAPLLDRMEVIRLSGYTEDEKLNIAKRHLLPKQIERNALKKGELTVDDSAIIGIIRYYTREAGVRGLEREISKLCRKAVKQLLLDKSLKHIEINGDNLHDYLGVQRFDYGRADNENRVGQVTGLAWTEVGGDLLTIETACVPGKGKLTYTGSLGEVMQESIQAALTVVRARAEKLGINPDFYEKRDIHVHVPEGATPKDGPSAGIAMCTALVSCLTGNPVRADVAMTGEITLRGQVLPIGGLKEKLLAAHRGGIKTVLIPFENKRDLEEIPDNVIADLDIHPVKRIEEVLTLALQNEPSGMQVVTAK
# GLD-1 RNA inh – GLD-1/TGE RNA complex disruptors, primary screen, biochemical, fluorescence polarization; AID 2280, 2010; 320,000 tested, 0.44% active; Female germline-specific tumor suppressor gld-1 (Caenorhabditis elegans), Q17339; purified GLD-1 + fluorescein TGE RNA; inhibition, % at 5.96 µM;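 active = percent inhibition above a per-plate cutoff, the plate mean of test compounds plus 3 SD, cut at about 30% in these data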;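 note: 0% = DMSO wells with GLD-1 and probe and 100% = wells lacking GLD-1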
# BCLXL inh confirm – Bcl-xL inhibitors blocking Bim BH3 binding, confirmation, counter-screen for MCL1 inhibitor project, biochemical, fluorescence polarization. shares compounds with MCL1-BIM inh. GST-Bcl-xL / FITC-Bim BH3 peptide FP binding. inhibition, % at 10.9 µM. 1,700 tested, 54% active;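 active = inhibition above a cutoff equal to the mean inhibition of all tested compounds plus 3 SD, cut at about 30% in these data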;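 note: 0% = DMSO wells and 100% = unlabeled Bim BH3 control peptide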
# MCL1 inh confirm – inhibitors of MCL1 binding to BIM-BH3, confirmation, biochemical, fluorescence polarization, triplicate; GST-MCL1 / FITC-Bim-BH3 fluorescence polarization; shares compounds with MCL1-BIM inh; inhibition, % at 10.9 µM; AID 2168, 2009; 1,700 tested, 61% active;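 active = inhibition above the average of all tested compounds plus 3 SD, cut at about 40% in these data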;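 note: 0% = DMSO wells and 100% = unlabeled Bim-BH3 control peptide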
# Active calls of the source: *; . = no result given. In the library only some 1.4% were active in any assay of this set; here they are far more common.
SMILES,Bcl-xL primary,MEX-5 binding,MCL1-BIM inh,E coli Lon inh,GLD-1 RNA inh,BCLXL inh confirm,MCL1 inh confirm
O=C(O)c1cccc2c1C(=O)c1ccc(N3CCCC3)cc1S2(=O)=O,112.4*,.,131.4*,48.0*,80.2*,103.7*,121.8*
O=C(NC1CCCC1)c1ccc2nc(-c3ccco3)c(-c3ccco3)nc2c1,40.8*,.,64.0*,7.2,9.2,40.1*,76.2*
CCCCCCc1c(O)c2ccccc2[nH]c1=O,6.9,-2.3,0.1,1.4,1.1,.,.
COc1cc2cc(C#N)c(SCC(=O)N3CCOCC3)nc2cc1OC,9.5,2.9,9.4,-5.2,-1.2,.,.
CC(C(=O)Nc1nncs1)N1C(=O)C2C3C=CC(C3)C2C1=O (configuration not stated),2.8,1.5,-2.1,0.7,0.1,.,.
CCN(CC)S(=O)(=O)c1ccc(OC)c(NC(=O)CSc2cc(C)ccc2C)c1,-6.2,6.3,-20.0,-10.3,-16.7,.,.
O=C1CC(/C=C/c2ccco2)=Nc2ccccc2N1,49.6*,-7.3,60.2*,-7.3,16.1,32.3*,45.0*
Cc1ccc2nc(-c3ccc(-c4cccc(Cl)c4)cc3)c(NCc3ccccc3)n2c1,50.4*,3.7,78.1*,-3.8,1.2,23.6,19.2
COC(=O)C1=C(O)/C(=C\c2cc(C)n(-c3ccccc3F)c2C)N=C1C,29.1,-7.4,29.1,0.5,27.8,.,.
O=C(NCCc1ccccc1)c1ccc(=O)oc1,-4.0,2.0,-14.6,3.3,-5.9,.,.
C/C(CC(=O)Nc1cccc(C(F)(F)F)c1)=N\NC(=O)c1cnccn1,0.9,-0.5,2.0,-3.5,1.4,.,.
COC(=O)CCC(=O)OC1(C)C(=O)C=C2C=C3CCCN3C=C2C1=O (configuration not stated),21.7,-5.9,47.5*,-1.5,11.6,33.3*,32.1
COc1ccc(OC)c(N2C(=O)[C@@H]3C(c4ccccc4Cl)=NO[C@@H]3C2=O)c1,12.2,-4.1,52.6*,-2.5,3.0,15.6,37.6
O=C(Nc1ccnn1C1CCN(CCCc2ccccc2)CC1)c1ccccc1Cl,1.0,1.6,11.2,1.5,4.1,.,.
CCN(CC)C(=O)c1cccc(NC(=O)C2CCN(C(=O)c3cccs3)CC2)c1,.,.,.,-0.8,-0.2,.,.
COC(=O)c1cc(S(=O)(=O)NC2CCC(C)CC2)cn1C (configuration not stated),10.1,0.5,6.2,2.5,-1.2,.,.
CCOC(=O)c1cnc2cc(C)ccn2c1=O,3.4,5.5,0.0,-4.9,5.1,.,.
CCCSCC(=O)Nc1ncc2c(n1)-c1ccccc1CC2,65.8*,-6.8,61.6*,3.1,20.9,70.8*,89.8*
CSc1nnc(N2C(=O)C(O)=C(C(=O)c3ccco3)C2c2ccc(F)cc2)s1 (configuration not stated),79.7*,-22.4,70.9*,-3.6,83.5*,43.1*,55.5*
Cc1ccccc1C1C(C#N)=C2N=C(N)c3c(sc4c3CCCCC4)N2C2=C1C(=O)CCC2 (configuration not stated),61.4*,-3.3,66.9*,-16.8,48.7*,53.5*,68.1*
O=C(Cc1cccs1)Nc1nnc(Cc2ccccc2)s1,3.6,1.8,53.8*,-34.4,-9.7,7.8,43.6*
CCCCC1=CC2=CC(=O)C(C)(OC(=O)CC)C(=O)C2=CN1c1ccc(OC)cc1 (configuration not stated),10.0,-2.6,4.2,4.8,11.5,.,.
COc1cc(-c2nc(-c3ccccn3)no2)cc(OC)c1OC,4.9,-1.4,41.4*,-9.3,1.7,20.4,34.4
CCNC(=O)C1(C)CCCN1C(=O)c1cc(C)on1 (configuration not stated),.,.,.,-0.5,.,.,.

# Assay outcomes (PubChem BioAssay)
